The first assay addresses ZNF721 full-length (Homo sapiens, UniProt Q8TF20-2 1-923). The assay can be described thus: HT-SELEX; 20 mM HEPES pH 7, 140 mM KCl, 5 mM NaCl, 1 mM K2HPO4, 2 mM MgSO4, 100 uM EGTA, ZnSO4, 0.1% Tween20; room temperature, 1 h; high values mean tight binding. Particulars: protein: ivt; tags: eGFP (N-terminal); dsDNA, one strand shown. In short, it runs like this: (§1)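 Tagged transcription factor, expressed in HEK293 lysate or cell-free extract as a full-length protein or DNA-binding-domain fragment, was held on beads. It bound a randomized 40-base DNA library during 1 h at room temperature in low-stringency HEPES/KCl buffer with Tween20. Eluted DNA went through successive PCR cycles and Illumina sequencing of ~3 million 60 bp reads per sample. A higher relative k-mer count in the selected reads denotes tighter binding.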
ZNF721 full-length, sequence (Q8TF20 other isoform, or with tags, fused parts or gaps): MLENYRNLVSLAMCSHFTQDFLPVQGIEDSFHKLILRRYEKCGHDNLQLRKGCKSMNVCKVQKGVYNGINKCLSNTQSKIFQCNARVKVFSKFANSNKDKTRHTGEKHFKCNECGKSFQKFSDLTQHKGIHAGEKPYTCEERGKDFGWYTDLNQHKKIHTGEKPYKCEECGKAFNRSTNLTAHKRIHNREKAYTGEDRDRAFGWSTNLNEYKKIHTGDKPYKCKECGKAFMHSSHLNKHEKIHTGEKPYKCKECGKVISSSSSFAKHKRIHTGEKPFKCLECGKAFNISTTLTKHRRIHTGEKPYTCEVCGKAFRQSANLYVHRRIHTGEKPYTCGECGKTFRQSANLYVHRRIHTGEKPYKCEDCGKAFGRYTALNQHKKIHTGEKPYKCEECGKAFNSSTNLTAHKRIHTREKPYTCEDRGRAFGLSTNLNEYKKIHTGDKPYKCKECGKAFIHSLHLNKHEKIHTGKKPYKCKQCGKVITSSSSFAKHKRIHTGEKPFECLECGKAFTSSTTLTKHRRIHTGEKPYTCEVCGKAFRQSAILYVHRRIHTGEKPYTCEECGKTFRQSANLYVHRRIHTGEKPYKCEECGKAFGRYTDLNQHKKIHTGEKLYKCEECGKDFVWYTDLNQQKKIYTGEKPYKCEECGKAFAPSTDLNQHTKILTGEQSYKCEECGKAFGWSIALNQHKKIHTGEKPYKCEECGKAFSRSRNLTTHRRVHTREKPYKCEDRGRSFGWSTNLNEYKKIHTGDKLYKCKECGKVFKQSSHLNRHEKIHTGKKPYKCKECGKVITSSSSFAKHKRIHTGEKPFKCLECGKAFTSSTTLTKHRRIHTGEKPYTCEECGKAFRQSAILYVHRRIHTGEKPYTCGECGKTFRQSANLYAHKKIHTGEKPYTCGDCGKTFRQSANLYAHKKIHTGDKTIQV
With CCTACCCCCC, the binding signal is 0.127 relative 10-mer count.
Regarding GGGGGGTGGA, the binding signal came to 0.145 relative 10-mer count.
Sequence ACCGCCCCAC gave a binding signal of 0.103 relative 10-mer count.
The same measure, in the same setting: under CCACCCCACC stands 0.411 relative 10-mer count; under ACCTCCCCCC, 0.151 relative 10-mer count.
The same measure, in the same setting: the figure for CGGAAAAAAG is 0.109 relative 10-mer count; for CCCACCACGC it is 0.108 relative 10-mer count.
On the same count and under the same terms, the figure for CCTACCACCC is 0.111 relative 10-mer count.
AGGATACCCT displayed a binding signal of 0.106 relative 10-mer count.
On to AAGCGTCTCC, for which the binding signal was 0.163 relative 10-mer count.
The same measure, in the same setting: the figure for ACCCCGCCAC is 0.107 relative 10-mer count.
As for AGAAAAAAGC, the binding signal was found to be 0.36 relative 10-mer count.
Still for that read-out and setting: under CCCCACCGCC stands 0.28 relative 10-mer count.
The same measure, in the same setting: under CCCCTCCGCC stands 0.167 relative 10-mer count; under CGCCCCCCGC, 0.12 relative 10-mer count; under TAAAAAAACA, 0.162 relative 10-mer count.
ATCCCACCCC came in with a binding signal of 0.123 relative 10-mer count.
Still for that read-out and setting: the figure for ACGAAAAAAA is 0.107 relative 10-mer count; for CCCCGCTCCC it is 0.139 relative 10-mer count; for CACCCCGACC it is 0.113 relative 10-mer count.
Sequence AGGGTTTCCA showed a binding signal of 0.106 relative 10-mer count.
Same read-out and setting: under CCCCCAGCCC stands 0.146 relative 10-mer count.
Same read-out and setting: the figure for CCCACCACCA is 0.199 relative 10-mer count; for CCGCCCCACC it is 0.257 relative 10-mer count; for GTGGGGGGGA it is 0.145 relative 10-mer count.
Take AACCCCACCC: the binding signal was determined as 0.141 relative 10-mer count.
On the same count and under the same terms, the figure for AGCGTCTCCT is 0.109 relative 10-mer count.
Still for that read-out and setting: under CACCCCCGCC stands 0.193 relative 10-mer count; under CCCGCCCCCC, 0.264 relative 10-mer count.
Same read-out and setting: the figure for GTGGTGGGGA is 0.14 relative 10-mer count.
For the sequence CGAAAAAAAG, the binding signal came out at 0.159 relative 10-mer count.
On the same count and under the same terms, the figure for CCATCCCCCC is 0.155 relative 10-mer count; for AAGCAGCATA it is 0.179 relative 10-mer count; for CACCCACCCG it is 0.132 relative 10-mer count.
The same measure, in the same setting: under CCGTCCCACC stands 0.123 relative 10-mer count.
Turning to CCCCCCCACC, the binding signal stood at 0.358 relative 10-mer count.
The same measure, in the same setting: under CACCACCCCG stands 0.135 relative 10-mer count.
The same measure, in the same setting: under ACCACCCACC stands 0.242 relative 10-mer count.
On the same count and under the same terms, the figure for CAAAAAAGCA is 0.259 relative 10-mer count; for CCACCCCACG it is 0.131 relative 10-mer count.

The target of the next assay is ZNF721 DBD1 (Homo sapiens, UniProt Q8TF20-2 29-461). The assay is described as above. Particulars: protein: ivt; tags: eGFP (N-terminal); dsDNA, one strand shown. An outline of the steps: as §1
ZNF721 DBD1, sequence (Q8TF20 17-449): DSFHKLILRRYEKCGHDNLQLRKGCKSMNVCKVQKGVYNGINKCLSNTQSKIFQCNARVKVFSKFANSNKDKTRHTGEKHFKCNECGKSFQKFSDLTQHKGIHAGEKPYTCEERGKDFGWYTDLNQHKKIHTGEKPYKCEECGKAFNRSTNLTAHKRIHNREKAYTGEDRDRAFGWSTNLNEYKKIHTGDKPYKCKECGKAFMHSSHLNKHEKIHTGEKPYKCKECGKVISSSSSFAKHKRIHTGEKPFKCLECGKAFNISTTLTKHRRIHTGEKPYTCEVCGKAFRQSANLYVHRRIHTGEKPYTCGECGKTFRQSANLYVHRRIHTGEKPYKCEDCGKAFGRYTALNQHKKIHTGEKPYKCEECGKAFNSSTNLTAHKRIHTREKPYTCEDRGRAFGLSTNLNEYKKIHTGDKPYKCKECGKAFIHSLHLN
Sequence CCTACCCCCC gave a binding signal of 0.00555 relative 10-mer count.
GGGGGGTGGA returned a binding signal of 0.00615 relative 10-mer count.
Sequence ACCGCCCCAC displayed a binding signal of 0.0033 relative 10-mer count.
Same read-out and setting: under CCACCCCACC stands 0.0178 relative 10-mer count.
On the same count and under the same terms, under ACCTCCCCCC stands 0.00578 relative 10-mer count; under CGGAAAAAAG, 0.023 relative 10-mer count; under CCCACCACGC, 0.00408 relative 10-mer count.
The same measure, in the same setting: the figure for CCTACCACCC is 0.00619 relative 10-mer count; for AGGATACCCT it is 0.00527 relative 10-mer count.
With AAGCGTCTCC, the binding signal amounted to 0.084 relative 10-mer count.
Turning to ACCCCGCCAC, the binding signal was determined as 0.00482 relative 10-mer count.
On the same count and under the same terms, the figure for AGAAAAAAGC is 0.107 relative 10-mer count; for CCCCACCGCC it is 0.0114 relative 10-mer count.
Sequence CCCCTCCGCC had a binding signal of 0.00766 relative 10-mer count.
Turning to CGCCCCCCGC, the binding signal was found to be 0.00472 relative 10-mer count.
TAAAAAAACA yielded a binding signal of 0.00234 relative 10-mer count.
Same read-out and setting: under ATCCCACCCC stands 0.00573 relative 10-mer count; under ACGAAAAAAA, 0.0146 relative 10-mer count; under CCCCGCTCCC, 0.0044 relative 10-mer count.
In turn, CACCCCGACC returned a binding signal of 0.00335 relative 10-mer count.
With AGGGTTTCCA, the binding signal was determined as 0.00128 relative 10-mer count.
As to CCCCCAGCCC, the binding signal turned out to be 0.00587 relative 10-mer count.
The same measure, in the same setting: under CCCACCACCA stands 0.00784 relative 10-mer count; under CCGCCCCACC, 0.00894 relative 10-mer count; under GTGGGGGGGA, 0.00587 relative 10-mer count.
Same read-out and setting: under AACCCCACCC stands 0.00294 relative 10-mer count.
Take AGCGTCTCCT: the binding signal turned out to be 0.0353 relative 10-mer count.
In turn, CACCCCCGCC registered a binding signal of 0.00683 relative 10-mer count.
As to CCCGCCCCCC, the binding signal came to 0.00982 relative 10-mer count.
GTGGTGGGGA: the binding signal was 0.00674 relative 10-mer count.
Sequence CGAAAAAAAG returned a binding signal of 0.0289 relative 10-mer count.
Still for that read-out and setting: under CCATCCCCCC stands 0.00592 relative 10-mer count.
On the same count and under the same terms, the figure for AAGCAGCATA is 0.00216 relative 10-mer count; for CACCCACCCG it is 0.0039 relative 10-mer count.
With CCGTCCCACC, the binding signal stood at 0.00546 relative 10-mer count.
CCCCCCCACC: the binding signal was found to be 0.0144 relative 10-mer count.
Same read-out and setting: under CACCACCCCG stands 0.00518 relative 10-mer count; under ACCACCCACC, 0.00945 relative 10-mer count.
CAAAAAAGCA returned a binding signal of 0.00725 relative 10-mer count.
Sequence CCACCCCACG had a binding signal of 0.00495 relative 10-mer count.

In the next assay the target is ZNF721 DBD2 (Homo sapiens, UniProt Q8TF20-2 395-923). The description is as above. Particulars: protein: ivt; tags: eGFP (N-terminal); dsDNA, one strand shown. In short, it runs like this: as §1
ZNF721 DBD2, sequence (Q8TF20 383-911): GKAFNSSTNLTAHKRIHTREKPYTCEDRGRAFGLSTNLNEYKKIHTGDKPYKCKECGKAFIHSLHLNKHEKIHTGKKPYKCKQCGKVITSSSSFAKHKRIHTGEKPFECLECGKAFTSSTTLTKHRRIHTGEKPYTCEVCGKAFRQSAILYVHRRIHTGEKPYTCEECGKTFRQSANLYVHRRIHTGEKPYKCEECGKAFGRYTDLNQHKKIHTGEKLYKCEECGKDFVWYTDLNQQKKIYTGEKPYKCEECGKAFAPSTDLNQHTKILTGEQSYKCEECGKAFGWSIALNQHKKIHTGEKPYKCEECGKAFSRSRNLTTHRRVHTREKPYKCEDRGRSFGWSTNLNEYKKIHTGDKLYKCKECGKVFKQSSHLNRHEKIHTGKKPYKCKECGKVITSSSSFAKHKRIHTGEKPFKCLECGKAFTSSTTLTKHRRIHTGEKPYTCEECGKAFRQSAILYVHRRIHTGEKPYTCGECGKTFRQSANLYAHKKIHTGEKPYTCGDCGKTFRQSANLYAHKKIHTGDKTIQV
Sequence CCTACCCCCC had a binding signal of 0.00707 relative 10-mer count.
Same read-out and setting: the figure for GGGGGGTGGA is 0.00407 relative 10-mer count.
The same measure, in the same setting: under ACCGCCCCAC stands 0.00252 relative 10-mer count.
On the same count and under the same terms, under CCACCCCACC stands 0.00731 relative 10-mer count; under ACCTCCCCCC, 0.00216 relative 10-mer count; under CGGAAAAAAG, 0.0288 relative 10-mer count.
In the case of CCCACCACGC, the binding signal came out at 0.00539 relative 10-mer count.
In turn, CCTACCACCC came in with a binding signal of 0.0101 relative 10-mer count.
Still for that read-out and setting: the figure for AGGATACCCT is 0.171 relative 10-mer count; for AAGCGTCTCC it is 0.0107 relative 10-mer count; for ACCCCGCCAC it is 0.00264 relative 10-mer count.
The same measure, in the same setting: under AGAAAAAAGC stands 0.0556 relative 10-mer count.
For CCCCACCGCC, the binding signal is 0.00635 relative 10-mer count.
Sequence CCCCTCCGCC came in with a binding signal of 0.003 relative 10-mer count.
In the case of CGCCCCCCGC, the binding signal came out at 0.00384 relative 10-mer count.
Same read-out and setting: the figure for TAAAAAAACA is 0.134 relative 10-mer count; for ATCCCACCCC it is 0.00168 relative 10-mer count; for ACGAAAAAAA it is 0.0612 relative 10-mer count.
Same read-out and setting: the figure for CCCCGCTCCC is 0.00108 relative 10-mer count.
As to CACCCCGACC, the binding signal is 0.00216 relative 10-mer count.
The same measure, in the same setting: the figure for AGGGTTTCCA is 0.201 relative 10-mer count.
On the same count and under the same terms, the figure for CCCCCAGCCC is 0.00252 relative 10-mer count.
Sequence CCCACCACCA registered a binding signal of 0.00599 relative 10-mer count.
Still for that read-out and setting: the figure for CCGCCCCACC is 0.00407 relative 10-mer count.
Consider GTGGGGGGGA, for which the binding signal turned out to be 0.00348 relative 10-mer count.
Same read-out and setting: the figure for AACCCCACCC is 0.00156 relative 10-mer count; for AGCGTCTCCT it is 0.194 relative 10-mer count; for CACCCCCGCC it is 0.00288 relative 10-mer count.
Still for that read-out and setting: the figure for CCCGCCCCCC is 0.0018 relative 10-mer count.
Same read-out and setting: the figure for GTGGTGGGGA is 0.00443 relative 10-mer count; for CGAAAAAAAG it is 0.0578 relative 10-mer count; for CCATCCCCCC it is 0.0036 relative 10-mer count.
Take AAGCAGCATA: the binding signal came out at 0.199 relative 10-mer count.
Same read-out and setting: the figure for CACCCACCCG is 0.00264 relative 10-mer count; for CCGTCCCACC it is 0.00312 relative 10-mer count.
Same read-out and setting: the figure for CCCCCCCACC is 0.00791 relative 10-mer count; for CACCACCCCG it is 0.00312 relative 10-mer count.
In turn, ACCACCCACC had a binding signal of 0.00875 relative 10-mer count.
The same measure, in the same setting: the figure for CAAAAAAGCA is 0.17 relative 10-mer count; for CCACCCCACG it is 0.00491 relative 10-mer count.

Values taken from paper PMC13541613, “GHT-SELEX demonstrates unexpectedly high intrinsic sequence specificity and complex DNA binding of many human transcription factors”.
